Where a name gives a salt, the structure may show the parent alone. ± gives the standard deviation of the averaged measurements.
tested on: Toxoplasma gondii RH (in HFF); assay: parasite growth relative to the screen mean (all compounds = 100%); higher = less inhibition of parasite growth; conditions: 5 µM; 72 h; oxygen 21 %
Outline: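 RH β-Gal–GFP Toxoplasma at MOI 1:5 was used to infect confluent human foreskin fibroblasts in 96-well plates within 2 h of pin-transferring compounds to 5 µM final. After 72 h at 21% O2, parasite number was determined by CPRG β-Gal assay against standard curves on the same plate. Growth is relative to the screen mean and averaged over two screens, with all compounds = 100%.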

`Clc1ccc(N2CCN(Cc3c[nH]c4ncccc34)CC2)cc1` [L-745,870 trihydrochloride] and `N#Cc1ccc(N2CCN(C(=O)COc3ccc4[nH]cc(CCN)c4c3)CC2)cc1` [Donitriptan hydrochloride] are within error of each other in parasite growth: 72.9 ± 7.7% for the first, 78.6 ± 12% for the second.

`CC(C)n1cnc2c(C(=O)N[C@H]3CN4CCC3CC4)cc(Cl)cc21` and `CN1[C@@H]2CC[C@H]1C[C@@H](OC(=O)c1cc(Cl)cc(Cl)c1)C2` are within error of each other in parasite growth: 71.5 ± 9.6% for the first, 70.1 ± 18% for the second.

`O=C(O)C1=CCCN(CCOC(c2ccc(C(F)(F)F)cc2)c2ccc(C(F)(F)F)cc2)C1` [CI 966 hydrochloride] and `O=C(CCCN1CCC2(CC1)C(=O)NCN2c1ccccc1)c1ccc(F)cc1` [Spiperone hydrochloride] are within error of each other in parasite growth: 137 ± 5.2% for the first, 99.8 ± 36% for the second.

`CCC[C@@H]1CC2=CC(=O)CC[C@]2(C)[C@H]2CC[C@@]3(C)[C@@H](CC[C@@]3(O)CCC(=O)O)[C@H]12` and `CCN(CC)CCO[C@H]1CC[C@@]2(C)C(=CC[C@@H]3[C@@H]2CC[C@]2(C)C(=O)CC[C@@H]32)C1` are within error of each other in parasite growth: 75.2 ± 19% for the first, 79.6 ± 24% for the second.

First: CN(C(=O)Cc1ccc(Cl)c(Cl)c1)[C@H](CN1CCCC1)c1ccccc1 [ICI-199,441 hydrochloride]
Second: CN(C(=O)Cc1ccccc1)C(CN1CCCC1)c1ccccc1 (stereo not drawn) [N-MPPP Hydrochloride]
The parasite growth of the first is lower: 49.6 ± 10% for the first, 112.4 ± 0.63% for the second.

`C1CCc2nnnn2CC1` [Pentylenetetrazole] and `C[N+](C)(C)CC#CCN1CCCC1=O` [Oxotremorine M] are within error of each other in parasite growth: 110 ± 22% for the first, 172 ± 41% for the second.

Going from `CCCN(CCC)C1CCc2cccc(O)c2C1` (stereo not drawn) [8-Hydroxy-DPAT hydrobromide] to `CCCN(CCC)C1CCc2ccc(O)cc2C1` (stereo not drawn) [7-Hydroxy-DPAT hydrobromide], the parasite growth falls from 121 ± 11% to 67.2 ± 33%.

Going from `COc1ccc2[nH]cc(C3=CCNCC3)c2c1` to `CCCOc1ccc2[nH]cc(C3=CCNCC3)c2n1`, the parasite growth rises from 105 ± 28% to 140 ± 5.8%.

First: COc1ccc(C(=O)N2CCCC2=O)cc1 [Aniracetam]
Second: COc1ccc(C[C@H]2NC[C@H](O)[C@H]2OC(C)=O)cc1 [Anisomycin]
The parasite growth of the first is higher: 97.2 ± 53% for the first, less than 0% for the second.

Going from `C[C@H]1CCC/C=C/[C@@H]2C[C@H](O)C[C@H]2[C@H](O)/C=C/C(=O)O1` [Brefeldin A] to `Cc1cc(C)cc(C(=O)OC2C[C@H]3CC[C@@H](C2)N3C)c1` (stereo partly drawn) [Tropanyl-3,5-dimethylbenzoate], the parasite growth rises from less than 0% to 97.3 ± 3.6%.

`Oc1ccc2c3c1O[C@H]1c4oc5ccccc5c4C[C@@]4(O)[C@@H](C2)N(CC2CC2)CC[C@]314` [Naltriben mesylate] and `C[C@@]12N[C@@H](Cc3ccccc31)c1ccccc12` [(-)-MK 801 maleate] are within error of each other in parasite growth: 127 ± 55% for the first, 111 ± 10% for the second.

Going from `CN1[C@@H]2C[C@@H](OC(=O)[C@H](CO)c3ccccc3)C[C@H]1[C@@H]1O[C@@H]12` [Scopolamine hydrobromide] to `CC[C@@H](CO)NC(=O)[C@@H]1C=C2c3cccc4[nH]cc(c34)C[C@H]2N(C)C1` [Methylergometrine maleate], the parasite growth rises from 83.5 ± 48% to 177 ± 41%.

Going from `CC(=O)NCCc1c[nH]c2ccccc12` [N-Acetyltryptamine] to `CC(N)Cc1c[nH]c2ccc(OCc3cccs3)cc12` (stereo not drawn) [BW 723C86 hydrochloride], the parasite growth falls from 146 ± 7.5% to 133 ± 3.8%.

`CCOC(=O)c1ncn2c1[C@@H]1CCCN1C(=O)c1cc(OC)ccc1-2` and `CCOC(=O)c1ncc2[nH]c3ccc(OCc4ccccc4)cc3c2c1COC` are within error of each other in parasite growth: 93.9 ± 12% for the first, 83.8 ± 31% for the second.

First: Ic1cncc(OC[C@@H]2CCN2)c1
Second: Clc1ccc(C2=CCCC3CCC2N3)cn1 (stereo not drawn) [UB 165 fumarate]
The parasite growth of the first is higher: 137 ± 16% for the first, 106 ± 11% for the second.

`C#CCOC(=O)C1=CCCN(C)C1` [Arecaidine propargyl ester tosylate] and `CN1C(=O)CCS(=O)(=O)C1c1ccc(Cl)cc1` (stereo not drawn) [Chlormezanone] are within error of each other in parasite growth: 137 ± 4.5% for the first, 145 ± 22% for the second.

`Cc1onc(O)c1C[C@H](N)C(=O)O` and `Cc1onc(O)c1CC(N)C(=O)O` (racemic) [(RS)-AMPA hydrobromide] are within error of each other in parasite growth: 113 ± 34% for the first, 121 ± 16% for the second.

`O=C(O)/C=C/CO` [trans-4-Hydroxycrotonic acid] and `CCNC(=O)[C@H]1O[C@@H](n2cnc3c(N)ncnc32)[C@H](O)[C@@H]1O` are within error of each other in parasite growth: 108 ± 8.3% for the first, 93 ± 12% for the second.

First: CC1=NN=C(c2ccc(N)cc2)c2cc3c(cc2C1)OCO3
Second: C[C@@H](N)Cc1cnc[nH]1 [(R)-(-)- α-Methylhistamine dihydrobromide]
The parasite growth of the first is lower: 47.2 ± 4.7% for the first, 107 ± 25% for the second.

Reference: the supplement of paper PMC4894684
